Source: ChEMBL document CHEMBL3988442, “University of Dundee, Small-Polar-MMV Screening Library” (2021)
Screen size: about 53,000 compounds; about 900 (1.7%) showed an effect of 50% or more. The sample holds strong results, similar compounds and a random draw of the others, so the mix is not that of the screen.

System: Mycobacterium tuberculosis
Test: Cornell - Phenotypic assay to identify agents that inhibit growth of Mycobacterium tuberculosis
Type: functional
Design: scale not given: direction of the effect not stated beside the values
Settings: 10 mM as filed; unlikely as a test dose

Compound | Percent Effect [%]
Cc1ccc(CN2CCc3onc(C(=O)NC(C)C)c3C2)o1.O=C(O)C(F)(F)F | 1.183
CCc1sc(-c2nnc(CNCCn3cccn3)o2)cc1C | -21.28
CCSCCNc1nc(-c2ccccn2)nc2c1c(C)nn2C | 51.67
CCc1ccc(N2CCC(NS(=O)(=O)N(CC)CC)CC2)cc1 | 14.08
Cc1nn(C)c(N(C)C)c1CNC(C)c1cccc(OC(C)C)c1 (stereo not drawn) | 54.17
Cc1ccccc1CC1(CO)CCCN(c2ncnc3sccc23)C1 (stereo not drawn) | 79.2
Cc1ccn(-c2ccccc2NCc2cccnc2)n1 | -17.76
N#Cc1ncn(CC(=O)Cc2c(F)cccc2Cl)n1 | 41.98
Cc1cc(NC(=O)C2CCN(c3ncccc3C#N)CC2)no1 | -28.06
CN1CCOC(C)(C(=O)N2CCN(C3CCCC3)CC2)C1 (stereo not drawn) | -58.81
CC(Nc1nc(-c2ccncc2)nc2c1CCNC2)c1ccccc1 (stereo not drawn) | 16.91
Cc1noc(C)c1-c1nc(N(C)C)ncc1-c1cnccn1 | -5.73
CN(CC(=O)NCCc1ccccn1)C(=O)c1cccs1 | -9.987
CC(=O)N1CCC(c2nccnc2CNC(=O)c2cc[nH]n2)CC1 | -11.98
c1ccc(COc2ccccc2NC2CCOCC2)nc1 | 50.88
CCC[C@H]1CN(c2nc(CO)cs2)C[C@@H]1NC(=O)C1CCC1 | 52.87
Oc1cc(C2CCCN(Cc3cccs3)C2)nc(-c2ccccn2)n1 (stereo not drawn) | 76.98
CO[C@H]1C[C@@H]2CN(C(=O)c3ccc(C)s3)C[C@@H]2C1 | 41.56
CN(Cc1nnc(C2CC2)n1C)C1CCN(Cc2ccon2)C1 (stereo not drawn) | -5.558
CCc1ccccc1-c1cc(C)nc(N)n1 | 13.97
Cc1cc(-c2cnc(N3CCCC3)nc2C(C)C)on1 | -0.9341
O=C(Cc1ccccc1)NCc1ccc(-c2ccccc2C(=O)O)cn1 | 48.74
N#Cc1cccnc1OC1CCN(C(=O)c2cc(C3CC3)on2)CC1 | 39.39

Compound | Percent Effect [%]
Cc1ccc(CN2CC[C@@H]3[C@@H]2CCN3C(=O)Cc2cccs2)o1.O=C(O)C(F)(F)F | 2.395
CC(Cn1ccnc1)NCc1csc2c1CCCC2 (stereo not drawn) | 52.3
O=C1CCC(C(=O)Nc2ccc(=O)n(Cc3ccccc3Cl)c2)N1 (stereo not drawn) | -13.24
Cl.c1csc(-c2noc(C3CCCNC3)n2)c1 (stereo not drawn) | 9.745
COc1cccc2cc(CNCc3ccnc(N4CCOCC4)c3)oc12 | -7.276
O=C(NCC1CCOC1)c1cc(-c2ccc(Cl)cc2)n[nH]1 (stereo not drawn) | -7.527
CNc1cc(-c2ccc(COCCN)cc2)c2cc[nH]c2n1 | 26.91
CN1CCN(CC(CC(=O)Nc2ccc(Cl)cc2)C(=O)O)CC1 (stereo not drawn) | 46.61
OCCN1CCCC(c2cccc(-c3ccccc3F)n2)C1 (stereo not drawn) | -3.425
Cc1ccc([C@]2(O)CC[C@H]3CN(Cc4cc(C)c(O)c(C)c4)C[C@H]32)nc1.O=C(O)CC(O)(CC(=O)O)C(=O)O | 50.31
Cc1nc(N)cc(N2CCCC(COc3cccc(F)c3)C2)n1 (stereo not drawn) | 43.67
Cn1cnnc1CN1CCC2(CCCN(C3CCCCC3)C2=O)C1 (stereo not drawn) | 8.326
O=C(c1cc(C2CC2)n[nH]1)N1C[C@H]2CC[C@](O)(c3ccccc3F)[C@H]2C1 | 50.52
CN(C)C1Cc2ccccc2N(S(=O)(=O)c2ccc(C#N)cc2)C1 (stereo not drawn) | 12.67
O=C(CNc1ccccc1Cl)Nc1cc(-n2cnnn2)ccc1F | 22.69
O=C(Nc1ccccc1OC1CCOC1)c1[nH]nc2c1CCCC2 (stereo not drawn) | 80.23
O=C(NCCCN1CCOCC1)c1ccc(-n2ccc3ccccc32)s1 | -5.378
CS(=O)(=O)N1CCC(CNC(=O)c2cnccn2)CC1 | -29.61
CCc1noc(CN(Cc2cccs2)CC2CCCO2)n1 (stereo not drawn) | -2.113
CC(C)COCCCNC(=O)c1cccnc1N1CCOCC1 | 3.314
COc1ccc(CNC(=O)CNc2ccccc2OC)cc1 | 22.93
CNC(=O)c1cccc(CC2COCCN(Cc3ccc(C)o3)C2)n1 (stereo not drawn) | 0.6767
Cc1cc(C)nc(N2CCC(c3noc(C)n3)CC2)n1 | -1.548

Compound | Percent Effect [%]
COC(=O)c1cc(C(=O)N2CCc3ccc(F)cc3C2C)ccn1 (stereo not drawn) | 5.538
COCC(O)CN(C)C(=O)NCc1ccc(-c2ccn[nH]2)cc1 (stereo not drawn) | -4.972
Cc1nn(CC(C)C)c(N(C)C)c1CNCCCNS(C)(=O)=O | 49.77
CC[C@H]1CN(C(=O)c2cccc(-n3cnnc3)n2)CC[C@@]1(C)O | -27.2
Cc1cc(-c2cnc(N3CCC(O)CC3)nc2-c2cccnc2C)on1 | -33.62
CCc1ccc(CN(C(=O)CCn2cc(S(N)(=O)=O)cn2)C2CC2)cc1 | -10.53
C=Cn1ncc(CN2CCC(c3ncc(Cl)cc3S(C)(=O)=O)CC2)c1C | 0.06604
Cc1ccc(S(=O)(=O)NC(=O)c2c(C)noc2C(C)C)cc1C | 26.09
CN(C)CC1(O)CCN(C(=O)Cc2ccc(Cl)c(Cl)c2)C1 (stereo not drawn) | -11.99
CCn1cnnc1C1CCN(C(=O)c2ccc(OC(C)C)nc2)CC1 | 22.89
Cc1ccc(NC(=O)CS(=O)(=O)NC2CCC(C)CC2)nc1 (stereo not drawn) | 59.09
COCCC1(CNC(=O)Nc2ccc(-n3cccn3)cc2)CCC1 | 21.41
CC(CO)NC(=O)c1ccc(NCc2ccc(F)c(F)c2)cc1 (stereo not drawn) | 4.78
Cc1noc(C(C)Nc2ccc(N3CCOCC3)cc2C)n1 (stereo not drawn) | 61.87
O=C(NCCCN1CCOCC1)Nc1cnc2cc(Cl)ccc2c1O | 32.37
Clc1ccc(OCCc2cc(C3CCN(c4ncccn4)C3)n[nH]2)cc1 (stereo not drawn) | 81.19
Cc1nn(C)cc1C1CC(=O)Nc2c1cnn2C (stereo not drawn) | 30.3
Cn1cc(N2CCCC(SCc3nc(C4CC4)no3)C2=O)cn1 (stereo not drawn) | -5.692
CCc1cc(NCc2ccccc2CN2CCCC2)n2ncnc2n1 | -6.247
CC(C)n1nccc1C(=O)N1CCC(c2nnsc2S(C)(=O)=O)CC1 | 12.35
Cc1oc(C)c(C(=O)NS(=O)(=O)c2ccc3c(c2)OCCCO3)c1C | 58.42
CN1C(=O)C2(CC(=O)Nc3[nH]ncc32)c2ccc(F)cc21 (stereo not drawn) | 10.37
